Measurements published in PubChem BioAssay (NCI).
About 79,000 compounds went through this panel and 15% of them were active in at least one assay; those are over-represented in the sample as a whole. The source made the active and inactive calls. No stated cut-off is given here; in the data, active means growth inhibition above about 70%; inactive means the rest.

What was measured:
[1] = NCI Yeast Anticancer Drug Screen. Data for the rad52 strain (AID 147);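 further: 0% = growth of vehicle-treated control cultures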; conditions: S. cerevisiae rad52 mutant growth inhibition, stronger effect = higher value
Procedure, shortened: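 Compounds are applied to a genetically defined yeast strain lacking normal DNA damage repair, and inhibition of growth is expressed relative to cultures given vehicle only.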

[2] = NCI Yeast Anticancer Drug Screen. Data for the wt1 strain (AID 149);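 further: 0% = growth of vehicle-treated wt1 cultures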; conditions: S. cerevisiae wt1 strain (SPY 50644) growth inhibition, stronger effect = higher value
Procedure, shortened: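 Each compound is tested on wt1 yeast and the loss of growth versus vehicle gives the inhibition value.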

[3] = NCI Yeast Anticancer Drug Screen. Data for the rad50EPP+ strain (AID 151);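 further: 0% = growth of vehicle-treated control cultures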; conditions: S. cerevisiae rad50 mutant strain, stronger effect = higher value
Procedure, shortened: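 Compounds were applied to the rad50EPP+ yeast strain, which bears a defined DNA repair alteration, and growth inhibition was determined relative to vehicle-treated cultures.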

[4] = NCI Yeast Anticancer Drug Screen. Data for the mgt1 strain (AID 153); conditions: S. cerevisiae mgt1 mutant growth inhibition, stronger effect = higher value
Procedure, shortened: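 Strain: mgt1 yeast, one of a set carrying defined DNA damage repair or cell cycle control alterations. Compound-treated growth compared with vehicle.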

[5] = NCI Yeast Anticancer Drug Screen. Data for the rad50 strain (AID 155);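 further: 0% = growth of vehicle-only cultures of the same strain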; conditions: S. cerevisiae rad50 strain growth inhibition, stronger effect = higher value
Procedure, shortened: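 Vehicle-treated cultures provide the reference for the growth inhibition reported for compound-exposed, repair-deficient yeast.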

[6] = NCI Yeast Anticancer Drug Screen. Data for the mec2-1 strain (AID 157); conditions: S. cerevisiae mec2-1 strain, stronger effect = higher value
Procedure, shortened: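 Strain: mec2-1 (DNA repair/cell cycle alteration). Compound exposure, then growth measured; inhibition expressed relative to vehicle.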

[7] = NCI Yeast Anticancer Drug Screen. Data for the rad14 strain (AID 159);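 further: 0% = growth of vehicle-treated control cultures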; conditions: S. cerevisiae rad14 strain growth inhibition, stronger effect = higher value
Procedure, shortened: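 Inhibition of growth is reported for a repair-deficient yeast mutant following compound treatment, calculated relative to cultures that received vehicle.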

[8] = NCI Yeast Anticancer Drug Screen. Data for the sgs1 mgt1 strain (AID 161);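 further: 0% = growth of cultures given vehicle only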; conditions: S. cerevisiae sgs1 mgt1 strain, stronger effect = higher value
Procedure, shortened: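 Mutant yeast exposed to compound; growth scored against vehicle-only wells.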

[9] = NCI Yeast Anticancer Drug Screen. Data for the CLN2oe strain (AID 163);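 further: 0% = growth of vehicle-only control cultures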; conditions: S. cerevisiae CLN2oe strain, stronger effect = higher value
Procedure, shortened: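 Growth of a genetically modified yeast strain is measured after compound exposure and compared with cultures given vehicle alone.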

[10] = NCI Yeast Anticancer Drug Screen. Data for the cln2 rad14 strain (AID 165);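 further: 0% = growth equal to vehicle treated cultures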; conditions: S. cerevisiae cln2 rad14 strain, stronger effect = higher value
Procedure, shortened: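 Compounds are applied to the cln2 rad14 yeast strain, and growth is then compared with that of vehicle-treated cultures to give inhibition.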

[11] = NCI Yeast Anticancer Drug Screen. Data for the bub3 strain (AID 167); conditions: S. cerevisiae bub3 mutant strain, stronger effect = higher value
Procedure, shortened: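 Mutant yeast screening strain plus compound; vehicle-treated cultures serve as the 0% inhibition reference.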

[12] = NCI Yeast Anticancer Drug Screen. Data for the sgs1 strain (AID 173);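 further: 0% = growth of vehicle-only control cultures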; conditions: S. cerevisiae sgs1 mutant, stronger effect = higher value
Procedure, shortened: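 Growth of a yeast strain bearing a defined genetic alteration is measured after compound treatment. Inhibition is expressed relative to vehicle-only controls.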

[13] = NCI Yeast Anticancer Drug Screen. Data for the rad18 strain (AID 177); conditions: S. cerevisiae rad18 mutant growth inhibition, stronger effect = higher value
Procedure, shortened: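 Growth of the mutant yeast strain after compound exposure, normalised to vehicle-only cultures.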

[14] = NCI Yeast Anticancer Drug Screen. Data for the wt2 strain (AID 169); conditions: S. cerevisiae wt2 strain growth inhibition, stronger effect = higher value
Procedure, shortened: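 This strain belongs to a panel of yeast strains with defined genetic alterations in DNA damage repair or cell cycle control. Compounds are applied, and growth inhibition is measured against vehicle-treated cultures.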

[15] = NCI Yeast Anticancer Drug Screen. Data for the mlh1 rad18 strain (AID 175); conditions: S. cerevisiae mlh1 rad18 strain growth inhibition, stronger effect = higher value
Procedure, shortened: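 Read-out is yeast growth inhibition, calculated against vehicle-only controls. The compound was applied to a strain engineered with DNA damage repair alterations.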

[16] = at 5.0 µM (retest, dose inferred, filed as 0.5)
[17] = at 50.0 µM (retest, dose inferred, filed as 5.0)

Measured: growth inhibition

Oc1ccc2ccccc2c1C(c1ccc(Cl)cc1)c1c(O)ccc2ccccc12
inactive: [1]; at 1.2 µM -39% | [1]; at 3.7 µM -23% | [1]; at 11.0 µM -17% | [1]; at 33.0 µM 51% | [2]; at 1.2 µM 15% | [2]; at 3.7 µM -17% | [2]; at 11.0 µM 2% | [2]; at 33.0 µM 55% | [3]; at 1.2 µM -50% | [3]; at 3.7 µM -61% | [3]; at 11.0 µM -55% | [3]; at 33.0 µM -50% | [3]; at 100.0 µM -44% | [4]; at 1.2 µM -34% | [4]; at 3.7 µM -26% | [4]; at 11.0 µM -14% | [4]; at 33.0 µM 43% | [5]; at 1.2 µM -3% | [5]; at 3.7 µM 3% | [5]; at 11.0 µM 12% | [5]; at 33.0 µM 55% | [5]; at 50.0 µM 68.3% | [6]; at 1.2 µM -72% | [6]; at 3.7 µM -67% | [6]; at 11.0 µM -39% | [6]; at 33.0 µM 56% | [7]; at 1.2 µM -61% | [7]; at 3.7 µM -54% | [7]; at 11.0 µM -60% | [7]; at 33.0 µM -7% | [8]; [16] -2% | [8]; at 50.0 µM 19.4% | [9]; at 1.2 µM 0% | [9]; at 3.7 µM 5% | [9]; at 11.0 µM 21% | [10]; [16] 56% | [11]; at 1.2 µM -6% | [11]; at 3.7 µM -15% | [11]; [16] 29% | [11]; at 11.0 µM -1% | [11]; at 33.0 µM 39% | [12]; at 1.2 µM -29% | [12]; at 3.7 µM -39% | [12]; at 11.0 µM -25% | [12]; at 33.0 µM 38% | [13]; at 1.2 µM -30% | [13]; at 3.7 µM -8% | [13]; at 11.0 µM 2% | [13]; at 33.0 µM 50%
active: [1]; at 100.0 µM 84% | [2]; at 100.0 µM 84% | [4]; at 100.0 µM 88% | [5]; [16] 99% | [5]; [17] 99% | [5]; at 100.0 µM 89% | [6]; [16] 99% | [6]; [17] 99% | [6]; at 50.0 µM 83.9% | [6]; at 100.0 µM 84% | [7]; at 100.0 µM 84% | [8]; [17] 94% | [9]; at 33.0 µM 83% | [9]; at 100.0 µM 82% | [10]; [17] 95% | [10]; at 50.0 µM 76.8% | [11]; [17] 92% | [11]; at 50.0 µM 78.2% | [11]; at 100.0 µM 87% | [12]; at 100.0 µM 88% | [13]; at 100.0 µM 87%

CCN(CC)C(C)(C)C(=O)/C=C/c1ccccc1
active: [5]; [17] 80% | [8]; [17] 92% | [11]; [17] 77% | [15]; [17] 95%
inactive: [1]; at 1.2 µM -1% | [1]; at 3.7 µM -1% | [1]; at 11.0 µM 0% | [1]; at 33.0 µM -1% | [1]; at 100.0 µM 2% | [2]; at 1.2 µM 0% | [2]; at 3.7 µM 5% | [2]; at 11.0 µM 2% | [2]; at 33.0 µM 2% | [2]; at 100.0 µM 4% | [3]; at 1.2 µM 2% | [3]; at 3.7 µM 6% | [3]; at 11.0 µM 8% | [3]; at 33.0 µM 6% | [3]; at 100.0 µM 5% | [4]; at 1.2 µM -3% | [4]; at 3.7 µM -3% | [4]; at 11.0 µM -3% | [4]; at 33.0 µM -1% | [4]; at 100.0 µM 2% | [5]; at 1.2 µM 0% | [5]; at 3.7 µM 2% | [5]; [16] 19% | [5]; at 11.0 µM 0% | [5]; at 33.0 µM 1% | [5]; at 50.0 µM 17.2% | [5]; at 100.0 µM 3% | [6]; at 1.2 µM 1% | [6]; at 3.7 µM 6% | [6]; [16] -15% | [6]; at 11.0 µM 5% | [6]; at 33.0 µM 9% | [6]; [17] 47% | [6]; at 50.0 µM 13.7% | [6]; at 100.0 µM 4% | [7]; at 1.2 µM -3% | [7]; at 3.7 µM -3% | [7]; at 11.0 µM 1% | [7]; at 33.0 µM 5% | [7]; at 100.0 µM 14% | [8]; [16] 42% | [8]; at 50.0 µM 17.6% | [9]; at 1.2 µM -4% | [9]; at 3.7 µM -12% | [9]; at 11.0 µM -4% | [9]; at 33.0 µM 1% | [9]; at 100.0 µM 2% | [10]; [16] -9% | [10]; [17] 46% | [10]; at 50.0 µM 7.15% | [11]; at 1.2 µM -1% | [11]; at 3.7 µM -3% | [11]; [16] 9% | [11]; at 11.0 µM 0% | [11]; at 33.0 µM -1% | [11]; at 50.0 µM 17.8% | [11]; at 100.0 µM -5% | [14]; at 1.2 µM 0% | [14]; at 3.7 µM -1% | [14]; at 11.0 µM -1% | [14]; at 33.0 µM 3% | [14]; at 100.0 µM 6% | [12]; at 1.2 µM 2% | [12]; at 3.7 µM 1% | [12]; at 11.0 µM 4% | [12]; at 33.0 µM 6% | [12]; at 100.0 µM 7% | [15]; [16] 57% | [15]; at 50.0 µM 20.4% | [13]; at 1.2 µM 1% | [13]; at 3.7 µM -1% | [13]; at 11.0 µM -1% | [13]; at 33.0 µM 3% | [13]; at 100.0 µM 6%

COC(=O)c1ccc(NCC2=CC(=O)C=CC2=O)cc1O
inactive: [1]; at 1.2 µM 13% | [1]; at 3.7 µM 34% | [2]; at 1.2 µM -14% | [2]; at 3.7 µM 2% | [2]; at 11.0 µM 68% | [3]; at 1.2 µM 17% | [3]; at 3.7 µM 63% | [4]; at 1.2 µM 9% | [4]; at 3.7 µM 30% | [5]; at 1.2 µM 12% | [5]; at 3.7 µM 32% | [5]; [16] 12% | [6]; at 1.2 µM -2% | [6]; at 3.7 µM 17% | [6]; [16] 13% | [7]; at 1.2 µM 33% | [7]; at 3.7 µM 61% | [8]; [16] 50% | [9]; at 1.2 µM 8% | [9]; at 3.7 µM 33% | [10]; [16] 36% | [11]; at 1.2 µM -3% | [11]; at 3.7 µM 10% | [11]; [16] 66% | [11]; at 11.0 µM 20% | [12]; at 1.2 µM 3% | [12]; at 3.7 µM 30% | [15]; [16] 0% | [13]; at 1.2 µM 18% | [13]; at 3.7 µM 32%
active: [1]; at 11.0 µM 80% | [1]; at 33.0 µM 97% | [1]; at 100.0 µM 92% | [2]; at 33.0 µM 97% | [2]; at 100.0 µM 93% | [3]; at 11.0 µM 89% | [3]; at 33.0 µM 97% | [3]; at 100.0 µM 92% | [4]; at 11.0 µM 77% | [4]; at 33.0 µM 97% | [4]; at 100.0 µM 91% | [5]; at 11.0 µM 75% | [5]; at 33.0 µM 95% | [5]; [17] 96% | [5]; at 50.0 µM 91% | [5]; at 100.0 µM 93% | [6]; at 11.0 µM 70% | [6]; at 33.0 µM 97% | [6]; [17] 98% | [6]; at 50.0 µM 93.2% | [6]; at 100.0 µM 89% | [7]; at 11.0 µM 98% | [7]; at 33.0 µM 98% | [7]; at 100.0 µM 92% | [8]; [17] 98% | [8]; at 50.0 µM 93.5% | [9]; at 11.0 µM 78% | [9]; at 33.0 µM 96% | [9]; at 100.0 µM 93% | [10]; [17] 93% | [10]; at 50.0 µM 89.9% | [11]; at 33.0 µM 95% | [11]; [17] 98% | [11]; at 50.0 µM 91.1% | [11]; at 100.0 µM 93% | [12]; at 11.0 µM 76% | [12]; at 33.0 µM 97% | [12]; at 100.0 µM 91% | [15]; [17] 93% | [15]; at 50.0 µM 92.2% | [13]; at 11.0 µM 85% | [13]; at 33.0 µM 97% | [13]; at 100.0 µM 95%
